The supplement of paper PMC11219838
Values without a mark were called inactive.

tested on: Caenorhabditis elegans L1 (N2); experiment: survival and reproduction score of C. elegans L1 (0: 0-10 living worms, 1: 11-20, 2: 21-50, 3: >50, 4: overgrown) (score 0-4); higher = more worms, less nematicidal, active = 1 or less; extreme values may be limits of the assay; conditions: 60 µM; 6 days; temperature: 20 °C
Summary of the method: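 After compound was pinned to 60 µM final (0.6% v/v DMSO) into wells with roughly 20 synchronized C. elegans N2 L1s and E. coli HB101 in liquid NGM, the sealed 96-well plates were shaken at 200 rpm for 6 days at 20 °C. Under a dissection microscope, survival and reproduction were graded ordinally by living worms per well. A grade of 0 stood for 0–10 worms and 4 for overgrown, starved wells; two biological replicates were averaged.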

Row | SMILES | survival and reproduction score
1 | Clc1ccc(-c2nnc(SCc3ccccc3)o2)c(Cl)c1 | 4
2 | CC(C)(C)C(=O)CSc1nnc(-c2ccc(Cl)cc2Cl)o1 | 4
3 | CC(=O)Nc1ccc(-c2nc(-c3ccccc3)no2)cc1 | 4
4 | Cc1cc(OCc2nc(-c3ccncc3)no2)c(C)c(C)c1Br | 4
5 | CCCC(=O)Nc1ccccc1-c1nc(-c2ccncc2)no1 | 4
6 | CC1CCN(C(=O)CSc2nnc(-c3cccc(Cl)c3)o2)CC1 | 4
7 | Cc1ccc(-c2noc(-c3ccc(C)cc3)n2)cc1 | 0.5 (active)
8 | COc1ccc(CCC(=O)Nc2ccc(-c3noc(COc4ccccc4C)n3)cc2)cc1 | 4
9 | O=C(CSc1nnc(-c2ccc(Cl)cc2)o1)Nc1ccc(F)cc1 | 4
10 | COc1ccc(-c2noc(-c3cc(C)ccc3C)n2)cc1 | 4
11 | CCOc1ccccc1-c1nc(-c2ccc(NC(=O)c3ccncc3)cc2)no1 | 4
12 | CCOc1cc(-c2nc(-c3cc4ccccc4nc3OC)no2)cc(OCC)c1OCC | 4
13 | COc1ccc(-c2noc(COc3ccc(Br)c(C)c3)n2)cc1 | 4
14 | COc1ccc(-c2nnc(SCC(=O)Nc3ccc(Cl)c(Br)c3)o2)cc1 | 4
15 | Brc1ccc(-c2nc(-c3ccccc3)no2)cc1 | 0 (active)
16 | CC(Oc1ccccc1)c1nc(-c2cccnc2)no1 (centres undefined) | 4
17 | CN(C(=O)CSc1nnc(-c2ccccc2)o1)c1ccccc1 | 4
18 | Cc1cc(Cl)ccc1NC(=O)CSc1nnc(-c2ccncc2)o1 | 4
19 | O=C(CSc1nnc(-c2ccc(Cl)cc2Cl)o1)Nc1ccccn1 | 4
